The record followed here is PubChem BioAssay (NCI).

SMILES strings stand for the structures. Where “and” joins values, the source holds several entries; their conditions need not be identical. Equal values may be shown once. About 79,000 compounds went through this panel and 15% of them were active in at least one assay; those are over-represented in the sample as a whole. Calls of active or inactive are those of the source. Rule as the data show it: active = growth inhibition above about 70%; inactive = the rest.

This assay in a line: NCI Yeast Anticancer Drug Screen. Data for the sgs1 mgt1 strain (AID 161).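 Also: 0% = growth of cultures given vehicle only.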 The following applies: S. cerevisiae sgs1 mgt1 strain, at 50.0 µM, active compounds read high. A digest of the protocol:
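Compounds are added to genetically altered yeast, and growth is compared with cultures given vehicle alone to give percent inhibition.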
For the compound `CN(N=O)c1ccc([N+](=O)[O-])cc1`, the growth inhibition was 15.8% (inactive).
For the compound `C1=CC(N2CCOCC2)CC1` (stereo unspecified), the growth inhibition is 1.75% (inactive).
With `CC1=CC(C)=Nc2ccc(C)cc2N1`, the growth inhibition was -5.95% (inactive).
As to `CC[C@@]1(O)C(=O)OCc2c1cc1n(c2=O)Cc2c-1nc1ccccc1c2C=Nc1ccccc1N[C@@H]1c2cc3c(cc2[C@@H](c2cc(OC)c(O)c(OC)c2)[C@H]2C(=O)OC[C@@H]21)OCO3`, the growth inhibition is 76.5% (active) and 84.7% (active).
Under `O=[N+]([O-])c1ccc(Cl)c([N+](=O)[O-])c1` stands 99.2% (active).
On to `NC1=NC(=O)C(c2ccccc2)(c2ccccc2)O1`, for which the growth inhibition was 5.95% (inactive).
On to `c1ccc2c(c1)sc1sc3ccccc3[n+]12`, for which the growth inhibition was 1.8% (inactive).
`O=C(c1ccc([N+](=O)[O-])cc1)C1NC1c1ccccc1` (stereo unspecified): the growth inhibition was 24% (inactive).
In the case of `COC(=O)c1ccc(C=C(C#N)C#N)cc1`, the growth inhibition was -27.9% (inactive).
For `CP(O)(=S)C1CCCCC1` (stereo unspecified) (tested in a mixture with another compound), the growth inhibition is -4.85% (inactive).
The figure for `CC(C)CC(NC(=O)C(Cc1ccccc1)NC(=O)CNC(=O)CNC(=O)C(N)Cc1ccc(O)cc1)C(=O)O` (stereo unspecified) is -8.25% (inactive); for `CC(C(=O)O)C(Br)C(=O)O` (stereo unspecified) it is 1.7% (inactive).
For the compound `Cc1cccc[c]1[Sb](=[O])([OH])[OH]`, the growth inhibition was -15.9% (inactive).
With `CCN(CC)C(=O)N1CC2CCC(C1)N2C`, the growth inhibition was -6.9% (inactive).
The figure for `S=c1sc(-c2ccc(Cl)cc2)c[se]1` is -13.3% (inactive).
The figure for `Oc1ccc(C=NCC2CCCC[N-]2)c(O)c1.Oc1ccc(C=NCC2CCCC[N-]2)c(O)c1.[Ni+2]` (stereo unspecified) is 6.55% (inactive).
